Measured values as given in ChEMBL document CHEMBL3988442, “University of Dundee, Small-Polar-MMV Screening Library” (2021).
Among all 85,000 compounds or so, about 440 (0.52%) showed an effect of 50% or more. The sample as a whole holds a higher share of strong results than the screen did.

Assay: In vitro enzyme assay to detect hydrolysis of chlorophenol red-beta-D-[…] directly proportional to the number of Toxoplasma stably expressing beta-galactosidase
Format: functional, organism-based, Toxoplasma gondii
Set-up: scale not given: in the data most compounds retested in dose-response had high values

SMILES | Percent Effect (50 µM) | Percent Effect (10 µM)
Cc1cc(C(=O)N(C)Cc2cccs2)nc(N2CCCC2)n1 |  | 6.801%
Cc1nn(C)c(C)c1CC(=O)NCCc1ccccn1 | -1.397% | 
N#CC1CCN(C(=O)c2ccc(SCCO)cc2)CC1 | -14.8% | 
c1csc(N2CCN(c3ncnc4sccc34)CC2)n1 |  | 15.87%
NC(=O)COC(=O)c1cc(Cl)cc(C(F)(F)F)c1 | -16.81% | 
C[C@@H](CO)NC(=O)NCC1CCN(CC(F)(F)F)CC1 | -3.478% | 
CCN1CCC(CNC(=O)c2nc(C)c[nH]2)CC1 | -1.833% | 
Cn1cc(Br)c(CO)n1 | 1.484% | 
O=C(N[C@H]1CCCNC1)c1ccc(F)cc1F | -5.906% | 
CC(C)(O)CCN1CCC(NC(=O)C2CCC2)CC1 | 0.697% | 
O=C(CSCC(=O)NC1CC1)Nc1ccccc1 | 16.41% | 
OCCCN(Cc1ccccc1)Cc1ccccn1 | -0.1376% | 
COC(=O)N1CCC(Nc2nnc(C(F)(F)F)s2)CC1 | 9.072% | 
CCO[C@@H]1COCC[C@H]1NC(=O)c1cncn1C | 0.586% | 
CC(C)N(C)CC(=O)NCCn1cccc1 | 7.108% | 
CC1COc2ccccc2N1CC(N)=O (configuration not stated) | -5.521% | 
CCOCCN1CCN(CC(C)O)CC1 (configuration not stated) | -13.93% | 
CC(C)(C)c1cn2c(n1)C(CNCc1ccccn1)CCC2 (configuration not stated) |  | 84.2%
CC(=O)Nc1ccc(C(C)N)cc1 (configuration not stated) | -11.91% | 
Cc1cc(CN2CCOC(Cn3nc(C)cc3C)C2)on1 (configuration not stated) |  | -42.92%
O=C(CN1CCCC(c2ccn[nH]2)C1)Nc1nc2c(s1)CCCC2 (configuration not stated) |  | 31.73%
Cc1ccc(-c2cc(C(=O)NCCC3=CCCCC3)[nH]n2)o1 |  | 28.69%
COCC(=O)N1C[C@@H](OCc2cccnc2)[C@H]2OCCC[C@@H]21.O=C(O)C(F)(F)F |  | 1.724%

SMILES | Percent Effect (50 µM) | Percent Effect (10 µM)
O=C1CNC2(CCCCC2)C(=O)N1 | -1.267% | 
O=C(Nc1ccccc1N1CCCC1)C1CCOC1 (configuration not stated) | 2.349% | 
CN(Cc1ccco1)C(=O)Nc1ccc(N(C)C)nc1 | 24.04% | 
NC1CCN(Cc2ccccc2)C1=O (configuration not stated) | 57.3% | 
CCc1n[nH]c(NC(=O)c2cc(C(C)=O)cs2)n1 | -2.258% | 
Cc1c(-c2cc(C(F)(F)F)nc(N3CCC(N)CC3)n2)cnn1C |  | 84.58%
Cc1ccc([C@]2(O)CC[C@H]3CN(Cc4ccc(Cl)cc4Cl)C[C@H]32)nc1 |  | 8.934%
OC1(CNCCOCc2ccc(Cl)cc2)CCCNC1 (configuration not stated) | 57.1% | 
CCC(Nc1cccc(OCC(F)(F)F)c1)C(N)=O (configuration not stated) | -6.008% | 
Cc1nn(C)cc1-c1cc(C(F)(F)F)nc(NC2CCCCC2)n1 |  | 1.393%
CC(NC(=O)NCCCN1CCCC1=O)c1ccco1 (configuration not stated) | -1.872% | 
Cc1cc(C(=O)N(C)Cc2cccs2)nc(N2CCCCC2)n1 |  | 73.87%
N[C@@H]1CCCc2c(F)cc(F)cc21 | 13.09% | 
N#Cc1cccc(CS(=O)(=O)NC(Cc2ccccc2)C(N)=O)c1 (configuration not stated) |  | -7.673%
CCC(CC)NC(=O)CSc1nnc(N)n1C | -0.697% | 
O=C(CN1CCN(C(=O)c2sccc2C2CC2)CC1)NC1CC1 |  | 2.485%
CSCC(=O)N1CCN(Cc2nccn2C)CC1 | 0.586% | 
CSCC(CCO)NC(=O)c1cc(F)ccc1O (configuration not stated) | 96.99% | 
CNC(=O)c1cccc(NC(C)C(=O)NCC(C)C)c1 (configuration not stated) | -5.14% | 
CN1CCCCC1CCC(=O)NCCCn1cccn1 (configuration not stated) | -6.664% | 
NCc1cccc(C(F)(F)F)n1 | 30.32% | 
CN(C)CCCNCCC(Cc1ccccc1)C1CCOC(C)(C)C1.O=C(O)C(=O)O (configuration not stated) |  | 77.21%
CCN1CC2(CC1=O)CN(Cc1cccs1)CCN(C(=O)C(C)C)C2 (configuration not stated) |  | -4.777%

SMILES | Percent Effect (50 µM) | Percent Effect (10 µM)
CCn1c(NCc2cccnc2)nc2c(C)nn(C)c2c1=O |  | 57.44%
CN(CC(N)=O)Cc1cccc(C#N)c1 | -4.421% | 
CC(=O)Nc1cccc([C@H]2C[C@@H](NC(C)=O)CCO2)c1 |  | -4.369%
C1CC(C2CNC2)CO1 (configuration not stated) | 5.994% | 
COc1ccc(NC(=O)Cn2nc(C)c(C(C)=O)c2C)cc1 |  | 89.45%
CNC(=O)NC(=O)CCN1CCCC(C(F)(F)F)C1 (configuration not stated) | -7.84% | 
CC(NC(=O)c1ccncc1F)C(C)(C)CN(C)C (configuration not stated) | -0.7264% | 
CCc1cccc(OCC(=O)N2CCCC(n3cncn3)C2)c1 (configuration not stated) |  | 61.63%
Cn1nc(C(=O)N2CCOCC2)c(Br)c1C(F)(F)F | 24.28% | 
Cn1ccc(C(=O)N2CCOc3ccccc32)cc1=O | -11.87% | 
CCN(CCNS(=O)(=O)N1CCOCC1)C(=O)OC(C)(C)C |  | 51.95%
Cc1cc(C)n(C2CN(CC(=O)N(C)Cc3ccc(C)o3)C2)n1 |  | 1.659%
Cc1noc(C)c1C(=O)N(C)C1CCS(=O)(=O)C1 (configuration not stated) | -15.63% | 
COCc1nn(Cc2ccc(Cl)s2)c(=O)o1 |  | 11.6%
c1cc(-c2cnccn2)cc(-c2ccn(CCN3CCCCC3)n2)c1 |  | -6.783%
CCN(CC(C)C#N)C(=O)c1ccc(Br)o1 (configuration not stated) | 96.74% | 
OCc1nnc2n1N=C(c1ccc(Cl)cc1)CS2 | -7.844% | 
O=C(O)C(F)(F)F.O=C([C@@H]1CCO[C@@H]2CCN(CC3CCOCC3)C[C@H]21)N1CCCO1 |  | -19.56%
COC(C)(C)C(=O)CSc1cc(C#N)ccn1 | 9.152% | 
Cc1nc(C)c(C(=O)NCc2ncoc2C)s1 | -1.836% | 
CC(NC(=O)NCCCN1CCCCCC1=O)c1nncn1C (configuration not stated) |  | 20.07%
O=C(N1CCOCC1)[C@@]12CCO[C@@H]1CCN(C1CCC1)C2.O=C(O)C(F)(F)F |  | 41.32%
CCNc1cccc(OC)c1 | -5.589% | 

SMILES | Percent Effect (50 µM) | Percent Effect (10 µM)
CCOc1c(OC)cc(CN)cc1OC | -2.331% | 
CC(=O)Nc1nc(C(=O)Nc2nccs2)cs1 | 1.313% | 
Cn1cccc1CNCC1CCCn2cc(C(C)(C)C)nc21 (configuration not stated) |  | 2.504%
Cc1csc(S(=O)(=O)NCCCOCC2CCCO2)n1 (configuration not stated) | -3.897% | 
Cc1cccc(NC(=O)NC2CCN(C)CC2)c1 | -9.939% | 
CCOCCC(=O)Nc1ccnn1-c1ccc(Cl)cc1 |  | -1.702%
CC(C)n1cnnc1CN1CCN(c2nc[nH]n2)CC1 | 14.64% | 
CN(Cc1cccnc1)C(=O)c1cccc(Cl)c1 | 11.97% | 
Cc1cscc1C(=O)NCCc1cncn1C | -7.221% | 
O=C([C@@H]1CCO[C@@H]2CCN(CC3CC3)C[C@H]21)N1CCCCO1 |  | 96.45%
O=C1NCCOc2ccc(Br)cc21 | -18.86% | 
CCN(CC)C(=O)CN(C)C(=O)Cc1cccc(F)c1 | 1.744% | 
O=C(NCC(F)(F)F)C1CCN(CC(F)F)CC1 | -5.562% | 
CCC(N)c1cccc(OC)n1 (configuration not stated) | -11.92% | 
O=C(NCCCN1CCOCC1)c1ccc(-n2ccc3ccccc32)s1 |  | 19.43%
CCNCc1ccc(OCc2ccc3c(c2)OCCO3)cc1.Cl |  | 57.45%
c1cn(C2CCNC2)nn1 (configuration not stated) | -13.42% | 
O=C(CC1C=CCC1)NCc1ccccn1 (configuration not stated) | -4.879% | 
CCO[C@H]1CN(C)C[C@@H]1NC(=O)c1cnc(CC)nc1 | 7.652% | 
COc1cccc(CC(=O)N2CCNC(=O)C2)c1 | 4.575% | 
O=C(Cn1cc(Br)cn1)Nc1ccc2c(c1)OCCO2 | -0.8097% | 
NC(=O)C[C@@H](N)c1ccccc1Cl | 50.18% | 
CCC(C)(CC)NC(=O)Nc1cnn(CCOC)c1 | -4.406% | 

SMILES | Percent Effect (50 µM) | Percent Effect (10 µM)
Cn1cc(CC(=O)Nc2ccc(I)cn2)cn1 | -1.266% | 
CC(N)c1ccc(N2CCCCC2=O)cc1 (configuration not stated) | 3.622% | 
O=C(Nc1cnccn1)c1ccc(F)cn1 | 3.391% | 
OC1(Cc2ccccc2F)CCNC1 (configuration not stated) | 78.69% | 
COc1ncccc1C(=O)NCC(=O)N1CCCC1 | -2.429% | 
O=C(CCCNC(=O)C1CCCO1)Nc1ccc(Cl)cc1 (configuration not stated) |  | 23.23%
NC1CCN(C(=O)Nc2ccccc2)C1 (configuration not stated) | 93.84% | 
CNc1cc(OC)ccn1 | -16.02% | 
COC(=O)CNc1ccc2ccn(C)c(=O)c2c1 | -16.28% | 
COC(=O)c1cnc(C)c(OC)c1 | -7.167% | 
CN(CC(C)(CO)CO)C(=O)Nc1cc(F)cc(F)c1 |  | 14.95%
NCc1cccc(CN2CCCC2)c1 | 60.68% | 
C=C/C=c1\c(=C/C)oc2c(NCc3ccccc3)ncnc12 |  | 26.91%
CCCOc1cccc(NCC(=O)N2CCNC2=O)c1 | 1.752% | 
Cl.NC1CCc2nc(-c3cccnc3)nc(Nc3ccc(F)cc3)c2C1 (configuration not stated) |  | 24.29%
Cl.NC1CCc2nc(-c3ccncc3)nc(Nc3cccc(F)c3)c2C1 (configuration not stated) |  | 92.97%
CCCn1c(N2CCCC(C)C2)nc2c(C)nn(C)c2c1=O (configuration not stated) |  | 58.79%
COc1ccc(NC(=O)c2cncc(C)c2)cc1CO | -7.73% | 
O=C(NC1CCCSC1)N[C@H](CO)Cc1ccccc1 (some centres not stated) | 1.879% | 
O=C(CN1CCCC(c2ccn[nH]2)C1)Nc1nc2c(s1)CCC2 (configuration not stated) |  | 42.36%
